# Results from the supplement of paper PMC4466140.
# B1: unnamed (peptide)
# chain: GERSRPLVISILSSA
# Target: AgAbp1
# Assay: SPOT peptide array binding signal intensity (averaged, normalized) (arbitrary units (background-subtracted, floor 0; scale differs between SH3 domains)); higher = stronger binding of the SH3 domain to the peptide
# Summary of the method: (§1)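 GST-SH3 fusions from four yeast species, purified on glutathione Sepharose, were incubated at 10 μg/ml overnight at 4°C on membranes of synthetic 15-mer peptides in which cysteines were replaced with serines. Binding signal is the normalized, background-subtracted spot intensity averaged over replicates, in domain-specific arbitrary units.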
row,Binder,SPOT peptide array binding signal intensity
1,B1,≤ 0

# Target: AgBbc1
# Assay: as above
# Summary of the method: as §1
row,Binder,SPOT peptide array binding signal intensity
1,B1,14.8

# Target: AgBem1-D1
# Assay: as above
# Summary of the method: as §1
row,Binder,SPOT peptide array binding signal intensity
1,B1,73

# Target: AgBzz1-D1
# Assay: as above
# Summary of the method: as §1
row,Binder,SPOT peptide array binding signal intensity
1,B1,90

# Target: AgBzz1-D2
# Assay: as above
# Summary of the method: as §1
row,Binder,SPOT peptide array binding signal intensity
1,B1,106

# Target: AgCyk3
# Assay: as above
# Summary of the method: as §1
row,Binder,SPOT peptide array binding signal intensity
1,B1,14

# Target: AgFus1
# Assay: as above
# Summary of the method: as §1
row,Binder,SPOT peptide array binding signal intensity
1,B1,1940

# Target: AgHof1
# Assay: as above
# Summary of the method: as §1
row,Binder,SPOT peptide array binding signal intensity
1,B1,14.8

# Target: AgHse1
# Assay: as above
# Summary of the method: as §1
row,Binder,SPOT peptide array binding signal intensity
1,B1,106

# Target: AgLsb1
# Assay: as above
# Summary of the method: as §1
row,Binder,SPOT peptide array binding signal intensity
1,B1,≤ 0

# Target: AgLsb4
# Assay: as above
# Summary of the method: as §1
row,Binder,SPOT peptide array binding signal intensity
1,B1,262

# Target: AgMyo5
# Assay: as above
# Summary of the method: as §1
row,Binder,SPOT peptide array binding signal intensity
1,B1,≤ 0

# Target: AgNbp2
# Assay: as above
# Summary of the method: as §1
row,Binder,SPOT peptide array binding signal intensity
1,B1,25

# Target: AgRvs167
# Assay: as above
# Summary of the method: as §1
row,Binder,SPOT peptide array binding signal intensity
1,B1,3.67

# Target: AgSho1
# Assay: as above
# Summary of the method: as §1
row,Binder,SPOT peptide array binding signal intensity
1,B1,120

# Target: AgSla1-D1-D2
# Assay: as above
# Summary of the method: as §1
row,Binder,SPOT peptide array binding signal intensity
1,B1,11

# Target: AgSla1-D3
# Assay: as above
# Summary of the method: as §1
row,Binder,SPOT peptide array binding signal intensity
1,B1,5

# Target: CaAbp1-D1
# Assay: as above
# Summary of the method: as §1
row,Binder,SPOT peptide array binding signal intensity
1,B1,43

# Target: CaAbp1-D2
# Assay: as above
# Summary of the method: as §1
row,Binder,SPOT peptide array binding signal intensity
1,B1,2

# Target: CaBbc1
# Assay: as above
# Summary of the method: as §1
row,Binder,SPOT peptide array binding signal intensity
1,B1,55.2

# Target: CaBem1-D1
# Assay: as above
# Summary of the method: as §1
row,Binder,SPOT peptide array binding signal intensity
1,B1,28.5

# Target: CaBzz1-D1
# Assay: as above
# Summary of the method: as §1
row,Binder,SPOT peptide array binding signal intensity
1,B1,268

# Target: CaBzz1-D2
# Assay: as above
# Summary of the method: as §1
row,Binder,SPOT peptide array binding signal intensity
1,B1,175

# Target: CaCyk3
# Assay: as above
# Summary of the method: as §1
row,Binder,SPOT peptide array binding signal intensity
1,B1,37

# Target: CaFus1
# Assay: as above
# Summary of the method: as §1
row,Binder,SPOT peptide array binding signal intensity
1,B1,3880

# Target: CaHof1
# Assay: as above
# Summary of the method: as §1
row,Binder,SPOT peptide array binding signal intensity
1,B1,≤ 0

# Target: CaHse1
# Assay: as above
# Summary of the method: as §1
row,Binder,SPOT peptide array binding signal intensity
1,B1,10.5

# Target: CaLsb1
# Assay: as above
# Summary of the method: as §1
row,Binder,SPOT peptide array binding signal intensity
1,B1,0.5

# Target: CaLsb4
# Assay: as above
# Summary of the method: as §1
row,Binder,SPOT peptide array binding signal intensity
1,B1,≤ 0

# Target: CaMyo5
# Assay: as above
# Summary of the method: as §1
row,Binder,SPOT peptide array binding signal intensity
1,B1,24

# Target: CaNbp2
# Assay: as above
# Summary of the method: as §1
row,Binder,SPOT peptide array binding signal intensity
1,B1,171

# Target: CaRvs167
# Assay: as above
# Summary of the method: as §1
row,Binder,SPOT peptide array binding signal intensity
1,B1,45.8

# Target: CaRvs167-3
# Assay: as above
# Summary of the method: as §1
row,Binder,SPOT peptide array binding signal intensity
1,B1,538

# Target: CaSho1
# Assay: as above
# Summary of the method: as §1
row,Binder,SPOT peptide array binding signal intensity
1,B1,497

# Target: CaSla1-D1-D2
# Assay: as above
# Summary of the method: as §1
row,Binder,SPOT peptide array binding signal intensity
1,B1,11

# Target: CaSla1-D3
# Assay: as above
# Summary of the method: as §1
row,Binder,SPOT peptide array binding signal intensity
1,B1,170

# Target: ScAbp1
# Assay: as above
# Summary of the method: as §1
row,Binder,SPOT peptide array binding signal intensity
1,B1,3

# Target: ScBbc1
# Assay: as above
# Summary of the method: as §1
row,Binder,SPOT peptide array binding signal intensity
1,B1,4

# Target: ScBem1-D1
# Assay: as above
# Summary of the method: as §1
row,Binder,SPOT peptide array binding signal intensity
1,B1,9

# Target: ScBzz1-D1
# Assay: as above
# Summary of the method: as §1
row,Binder,SPOT peptide array binding signal intensity
1,B1,97

# Target: ScBzz1-D2
# Assay: as above
# Summary of the method: as §1
row,Binder,SPOT peptide array binding signal intensity
1,B1,619

# Target: ScCyk3
# Assay: as above
# Summary of the method: as §1
row,Binder,SPOT peptide array binding signal intensity
1,B1,121

# Target: ScFus1
# Assay: as above
# Summary of the method: as §1
row,Binder,SPOT peptide array binding signal intensity
1,B1,3300

# Target: ScHof1
# Assay: as above
# Summary of the method: as §1
row,Binder,SPOT peptide array binding signal intensity
1,B1,≤ 0

# Target: ScHse1
# Assay: as above
# Summary of the method: as §1
row,Binder,SPOT peptide array binding signal intensity
1,B1,500

# Target: ScLsb1
# Assay: as above
# Summary of the method: as §1
row,Binder,SPOT peptide array binding signal intensity
1,B1,≤ 0

# Target: ScLsb2
# Assay: as above
# Summary of the method: as §1
row,Binder,SPOT peptide array binding signal intensity
1,B1,≤ 0

# Target: ScLsb3
# Assay: as above
# Summary of the method: as §1
row,Binder,SPOT peptide array binding signal intensity
1,B1,6.5

# Target: ScLsb4
# Assay: as above
# Summary of the method: as §1
row,Binder,SPOT peptide array binding signal intensity
1,B1,7

# Target: ScMyo3
# Assay: as above
# Summary of the method: as §1
row,Binder,SPOT peptide array binding signal intensity
1,B1,≤ 0

# Target: ScMyo5
# Assay: as above
# Summary of the method: as §1
row,Binder,SPOT peptide array binding signal intensity
1,B1,1

# Target: ScNbp2
# Assay: as above
# Summary of the method: as §1
row,Binder,SPOT peptide array binding signal intensity
1,B1,71.5

# Target: ScPex13
# Assay: as above
# Summary of the method: as §1
row,Binder,SPOT peptide array binding signal intensity
1,B1,19.8

# Target: ScRvs167
# Assay: as above
# Summary of the method: as §1
row,Binder,SPOT peptide array binding signal intensity
1,B1,6

# Target: ScSho1
# Assay: as above
# Summary of the method: as §1
row,Binder,SPOT peptide array binding signal intensity
1,B1,910

# Target: ScSla1-D1-D2
# Assay: as above
# Summary of the method: as §1
row,Binder,SPOT peptide array binding signal intensity
1,B1,8

# Target: ScSla1-D3
# Assay: as above
# Summary of the method: as §1
row,Binder,SPOT peptide array binding signal intensity
1,B1,22

# Target: SpAbp1-D1
# Assay: as above
# Summary of the method: as §1
row,Binder,SPOT peptide array binding signal intensity
1,B1,≤ 0

# Target: SpBbc1
# Assay: as above
# Summary of the method: as §1
row,Binder,SPOT peptide array binding signal intensity
1,B1,18

# Target: SpBzz1-D1
# Assay: as above
# Summary of the method: as §1
row,Binder,SPOT peptide array binding signal intensity
1,B1,314

# Target: SpBzz1-D2
# Assay: as above
# Summary of the method: as §1
row,Binder,SPOT peptide array binding signal intensity
1,B1,0.75

# Target: SpCyk3
# Assay: as above
# Summary of the method: as §1
row,Binder,SPOT peptide array binding signal intensity
1,B1,26.5

# Target: SpHof1
# Assay: as above
# Summary of the method: as §1
row,Binder,SPOT peptide array binding signal intensity
1,B1,146

# Target: SpHof1-2
# Assay: as above
# Summary of the method: as §1
row,Binder,SPOT peptide array binding signal intensity
1,B1,12.2

# Target: SpHof1-3
# Assay: as above
# Summary of the method: as §1
row,Binder,SPOT peptide array binding signal intensity
1,B1,113

# Target: SpHse1
# Assay: as above
# Summary of the method: as §1
row,Binder,SPOT peptide array binding signal intensity
1,B1,482

# Target: SpLsb1
# Assay: as above
# Summary of the method: as §1
row,Binder,SPOT peptide array binding signal intensity
1,B1,≤ 0

# Target: SpLsb4
# Assay: as above
# Summary of the method: as §1
row,Binder,SPOT peptide array binding signal intensity
1,B1,9

# Target: SpMyo1
# Assay: as above
# Summary of the method: as §1
row,Binder,SPOT peptide array binding signal intensity
1,B1,6

# Target: SpNbp2
# Assay: as above
# Summary of the method: as §1
row,Binder,SPOT peptide array binding signal intensity
1,B1,146

# Target: SpPex13
# Assay: as above
# Summary of the method: as §1
row,Binder,SPOT peptide array binding signal intensity
1,B1,28

# Target: SpRvs167
# Assay: as above
# Summary of the method: as §1
row,Binder,SPOT peptide array binding signal intensity
1,B1,0.333

# Target: SpSla1-D1-D2
# Assay: as above
# Summary of the method: as §1
row,Binder,SPOT peptide array binding signal intensity
1,B1,≤ 0

# Target: SpSla1-D3
# Assay: as above
# Summary of the method: as §1
row,Binder,SPOT peptide array binding signal intensity
1,B1,11
